TEAD-YAP inh = TEAD-YAP interaction inhibition, primary screen, TEAD-YAP interaction inhibitor project, luminescence, HEK-TIYL cells; TEAD-Gal4/YAP UAS-luciferase luminescence; hit rate 1.4% among 640,000; inhibition, % at 9.12 µM; AID 1259422, 2018; in the data active = inhibition above about 32%
FBW7 act = FBW7 E3 ligase activators, primary screen, biochemical, AlphaScreen, human; hit rate 0.13% among 650,000; normalized activity (activation), % at 26.1 µM; AID 1259310, 2017; AlphaScreen FBW7–phospho-cyclin E peptide binding, activator screen; in the data active = normalized activity above about 1.9%;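 note: purified mutant Fbw7 with reduced substrate affinity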
MITF primary = MITF inhibitors, primary screen, biochemical, AlphaScreen, human; Microphthalmia-associated transcription factor (Homo sapiens), O75030; AlphaScreen MITF homodimerization, bead proximity signal; inhibition, % at 2.6 µM; hit rate 0.91% among 650,000; AID 1259374, 2018; in the data active = inhibition above about 50%
Target sequence (O75030 whole entry, looked up): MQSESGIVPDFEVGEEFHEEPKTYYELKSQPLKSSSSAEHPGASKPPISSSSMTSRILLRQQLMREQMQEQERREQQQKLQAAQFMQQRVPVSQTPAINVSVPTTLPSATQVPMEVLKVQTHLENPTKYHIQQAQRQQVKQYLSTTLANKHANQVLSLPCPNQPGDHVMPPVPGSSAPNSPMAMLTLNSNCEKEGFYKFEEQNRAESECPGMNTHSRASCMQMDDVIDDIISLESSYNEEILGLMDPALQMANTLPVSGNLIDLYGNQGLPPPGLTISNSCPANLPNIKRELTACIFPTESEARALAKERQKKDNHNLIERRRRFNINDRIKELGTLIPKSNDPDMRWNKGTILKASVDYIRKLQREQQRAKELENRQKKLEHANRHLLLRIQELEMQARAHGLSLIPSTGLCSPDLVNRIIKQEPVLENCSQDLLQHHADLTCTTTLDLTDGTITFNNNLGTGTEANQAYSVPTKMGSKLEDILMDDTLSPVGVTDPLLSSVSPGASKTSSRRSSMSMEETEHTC
GPR151 ag = activators of human GPR151, primary screen, cell-based, PathHunter beta-arrestin, luminescence | PathHunter beta-arrestin GPR151 cells | AID 1508602, 2020 | activation, % at 11.2 µM | G-protein coupled receptor 151 (Homo sapiens), Q8TDV0 | hit rate 1% among 650,000; in the data active = activation above about 4.9%
Each line names hits and unclear results; the compound was inactive in the other large screens. In the library only some 3.4% were active in any assay of this set; here they are far more common.

CC(=O)NC(c1ccc(Br)cc1)c1ccc2cccnc2c1O (centres undefined)	TEAD-YAP inh 83
CC(C)(C)c1ccc(C(=O)On2c(-c3ccc(C(C)(C)C)cc3)nc3ccccc3c2=O)cc1	TEAD-YAP inh 38
CC(=O)NC(c1ccc(N(C)C)cc1)c1cc(Cl)c2cccnc2c1O (centres undefined)	none
COc1ccc(/C=c2\sc3nc(-c4ccncc4)nn3c2=O)cc1OC	none
CCCNC(=O)CCCCn1c(=O)c2ccccc2n(CC(=O)NCc2ccc(F)cc2)c1=O	none
CCOC(=O)c1c(-c2ccc(-c3ccccc3)cc2)csc1NC(=O)C(OC(C)=O)C(OC(C)=O)C(COC(C)=O)OC(C)=O (centres undefined)	none
O=C(O)C1Nc2c(Cl)cc(Cl)cc2C2C=CCC12 (centres undefined)	MITF primary 59.4
COc1cc(CNc2ccc(N(C)C)cc2)ccc1OCC(=O)NC(C)(C)C	TEAD-YAP inh 37
CC(/C=N\NC(=O)c1ccccn1)=C\c1ccccc1	TEAD-YAP inh 34.0
CC1=NOC(=O)/C1=C/c1ccccc1O	MITF primary 54.9
O=C(Nc1cnc2cnc(-c3ccc(N4CCOCC4)cc3)cn12)C1CCOC1 (centres undefined)	FBW7 act 2.4
Cc1ccc(OCC(=O)NNC(=O)Nc2ccc3c(c2)OCO3)c([N+](=O)[O-])c1	none
COc1ccccc1C(=O)Nc1ccnn1C1CCN(Cc2ccc3ccccc3n2)CC1	none
O=C(NCC(O)C(=O)N1CCOCC1)c1cc(Nc2ccc3[nH]ncc3c2)ccn1 (centres undefined)	none
COc1ccc(/C=C2\SC(=Nc3cc(C)cc(C)c3)NC2=O)c(OC)c1	TEAD-YAP inh 57.2
COc1ccc(C2Oc3ccccc3C3=C2C(c2ccc(Cl)cc2)n2ncnc2N3)cc1 (centres undefined)	none
CC(=O)c1cc(C)ccc1OC(=O)c1ccccc1	none
O=C(Nc1ccc(Nc2nccc(-c3ccc4nc(C5CC5)[nH]c(=O)c4c3)n2)cc1)N1CCCC1	none
O=C(CSc1ncccn1)N1CCCC(CNS(=O)(=O)Cc2ccccc2)C1 (centres undefined)	none
Nc1ccc2nc(-c3ccc(O)cc3)sc2c1	TEAD-YAP inh 75.8
CC(CNC(=O)c1ccc2c(c1)CC(c1nc3ccc(-c4ccnc(N)n4)cc3[nH]1)CO2)c1cccs1 (centres undefined)	TEAD-YAP inh 44.8, FBW7 act 2.7
Cc1ccc(N=Cc2cccc(O)c2O)cc1[N+](=O)[O-]	none
Cc1cc(/C=N/Nc2nc(N)ncc2[N+](=O)[O-])c(C)n1-c1ccccc1F	TEAD-YAP inh 63
CCOc1ccc(S(=O)(=O)N2CC(=O)Nc3ccccc32)cc1	TEAD-YAP inh 42
c1ccc(-n2cnc3c(NC4CC4)nc(Nc4ccc(-n5ccnc5)cc4)nc32)cc1	TEAD-YAP inh 41.1
CCOC(=O)c1c(NC(=O)CN2CCN(CC)C(=O)C2=O)sc2c1CCCC2	TEAD-YAP inh 44
CCOc1c(Cl)cc(C(=O)OCC(=O)N2c3ccccc3NC(=O)C2(C)C)cc1OC	TEAD-YAP inh 32
O=c1oc2cc(Cl)c(O)cc2s1	none
CCOC(=O)c1[nH]c(C)c(C(=O)Nc2cccc(F)c2)c1C	TEAD-YAP inh 43
CCOC(=O)c1nnn(-c2nonc2N)c1CN(Cc1ccccc1)C(C)C	TEAD-YAP inh 44
CCc1ccccc1Nc1nc(N)nc(Cn2nnc(-c3ccccc3)n2)n1	TEAD-YAP inh 39.4
COc1ccccc1N(CCCN1C(=O)c2cccc3cccc(c23)C1=O)C(=O)c1cc(OC)c(OC)c(OC)c1	none
c1ccc(CNc2ccnc(-c3ccc(N4CCOCC4)nc3)n2)cc1	none
OC1CCC(Nc2nc(NC3CCN(Cc4ccccc4)CC3)c3ncn(Cc4ccc(C(F)(F)F)cc4)c3n2)CC1 (centres undefined)	TEAD-YAP inh 49.4
Cc1ccc2nc(-c3ccccc3)c(-c3ccccc3)nc2c1	none
COc1cc(/C=N\Nc2ccc([N+](=O)[O-])cn2)c(Br)cc1O	FBW7 act 20.4
CN(Cc1ccccc1)CC(O)COc1ccc(CNCc2ccc3nonc3c2)cc1 (centres undefined)	none
Cc1cc(C)c2c(c1)Cc1cc3ccccc3nc1-2	none
COC(=O)c1ccccc1NC(=O)c1ccc(-c2cccc([N+](=O)[O-])c2)o1	none
CCCCCNc1sc(Cl)c([N+](=O)[O-])c1[N+](=O)[O-]	TEAD-YAP inh 65
COc1ccc(CC(=O)Nc2ccc(-c3nnc(-c4ccccc4)o3)cc2)cc1OC	none
CN(C)c1ccc2c(c1)OC(N)=C(C#N)C2c1cccc(C(F)(F)F)c1 (centres undefined)	TEAD-YAP inh 56.5
O=C(Nc1ccc(N2CCCC2=O)cc1)c1ccco1	TEAD-YAP inh 59
c1ccc(CNc2nc(Nc3ccc4ncccc4c3)nc3c2ncn3-c2ccsc2)cc1	none
CC(C)CC1c2[nH]c3ccccc3c2CCN1C(=O)Cn1cncn1 (centres undefined)	none
O=[N+]([O-])c1ccc(Cc2nnc(-c3ccccc3Cl)o2)cc1	none
CCSc1nnc(NC(=O)c2cc3ccccc3o2)s1	none
CC1=C/C(=N\Nc2nc3ccccc3[nH]2)CC1	TEAD-YAP inh 32
CCN(CC)S(=O)(=O)c1cc(C(=O)Nc2ccc(Br)cc2)ccc1F	none
Cc1cc(C(=O)N/N=C\c2cc(C(C)(C)C)ccc2O)n[nH]1	none
Cc1ccsc1/C=N/Nc1cccc(C(=O)O)c1	TEAD-YAP inh 47.5
COc1cc(Nc2nc(Nc3cnccn3)nc3c2ncn3-c2ccsc2)cc(OC)c1OC	TEAD-YAP inh 38
COc1ccc(Cl)cc1C(=O)On1c(-c2ccc(Br)cc2)nc2ccccc2c1=O	FBW7 act 3.2
COc1ccccc1NC(=O)CSc1nc2ccc(N3C(=O)c4cccc5cccc(c45)C3=O)cc2s1	none
COc1cccc(NC(=O)C(=O)/C=C(\O)c2cc(OC)ccc2OC)c1	none
O=C(c1cc2ccccc2o1)N1CCN(C(c2ccccc2)c2ccccc2)CC1	none
O=C(CCC1(Cc2ccc3c(c2)OCO3)CCC(=O)N1)NCc1nc(-c2ccccc2)no1 (centres undefined)	none
O=C(O)c1ccc(C2Nc3ccc([N+](=O)[O-])cc3C3C=CCC32)cc1 (centres undefined)	MITF primary 76.2
O=C(NC1CC1)c1ccc(-c2nc(NCc3nc4ccccc4[nH]3)c3ncn(-c4ccsc4)c3n2)cc1	TEAD-YAP inh 87
CN(C)c1ccc(/C=C(/C#N)c2ccc(C#N)cc2)cc1	none
COc1ccc(OCC(=O)Nc2nccs2)cc1	TEAD-YAP inh 68.3
COc1ccc(CCNc2nc(Nc3cccnc3)nc3nc[nH]c23)cc1	TEAD-YAP inh 40.7
